Reference: PubChem BioAssay AID1671202 (University of Kansas High Throughput Screening Laboratory, 2021)
Where “and” joins values, the source holds several entries; their conditions need not be identical. Equal values may be shown once. In all, about 190,000 compounds went through this assay and about 6,900 (3.6%) were called active. Rule as the data show it: active = inhibition above about 50%; inactive = the rest. The list comes from a sample in which actives are over-represented; it also holds similar structures and randomly drawn compounds. A structure can be active in one record and inactive in another.

target: Huntingtin (Homo sapiens) (UniProt P42858); test: mutant huntingtin-calmodulin interaction inhibitors – biochemical, AlphaScreen, primary screen (AID 1671202); conditions: AlphaScreen His-mHTT/GST-CaM binding, luminescence; at 15 µM, stronger effect = higher value;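 also: 0% = both proteins with DMSO and 100% = one protein alone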
Sequence (P42858 whole entry, looked up, stated change not applied): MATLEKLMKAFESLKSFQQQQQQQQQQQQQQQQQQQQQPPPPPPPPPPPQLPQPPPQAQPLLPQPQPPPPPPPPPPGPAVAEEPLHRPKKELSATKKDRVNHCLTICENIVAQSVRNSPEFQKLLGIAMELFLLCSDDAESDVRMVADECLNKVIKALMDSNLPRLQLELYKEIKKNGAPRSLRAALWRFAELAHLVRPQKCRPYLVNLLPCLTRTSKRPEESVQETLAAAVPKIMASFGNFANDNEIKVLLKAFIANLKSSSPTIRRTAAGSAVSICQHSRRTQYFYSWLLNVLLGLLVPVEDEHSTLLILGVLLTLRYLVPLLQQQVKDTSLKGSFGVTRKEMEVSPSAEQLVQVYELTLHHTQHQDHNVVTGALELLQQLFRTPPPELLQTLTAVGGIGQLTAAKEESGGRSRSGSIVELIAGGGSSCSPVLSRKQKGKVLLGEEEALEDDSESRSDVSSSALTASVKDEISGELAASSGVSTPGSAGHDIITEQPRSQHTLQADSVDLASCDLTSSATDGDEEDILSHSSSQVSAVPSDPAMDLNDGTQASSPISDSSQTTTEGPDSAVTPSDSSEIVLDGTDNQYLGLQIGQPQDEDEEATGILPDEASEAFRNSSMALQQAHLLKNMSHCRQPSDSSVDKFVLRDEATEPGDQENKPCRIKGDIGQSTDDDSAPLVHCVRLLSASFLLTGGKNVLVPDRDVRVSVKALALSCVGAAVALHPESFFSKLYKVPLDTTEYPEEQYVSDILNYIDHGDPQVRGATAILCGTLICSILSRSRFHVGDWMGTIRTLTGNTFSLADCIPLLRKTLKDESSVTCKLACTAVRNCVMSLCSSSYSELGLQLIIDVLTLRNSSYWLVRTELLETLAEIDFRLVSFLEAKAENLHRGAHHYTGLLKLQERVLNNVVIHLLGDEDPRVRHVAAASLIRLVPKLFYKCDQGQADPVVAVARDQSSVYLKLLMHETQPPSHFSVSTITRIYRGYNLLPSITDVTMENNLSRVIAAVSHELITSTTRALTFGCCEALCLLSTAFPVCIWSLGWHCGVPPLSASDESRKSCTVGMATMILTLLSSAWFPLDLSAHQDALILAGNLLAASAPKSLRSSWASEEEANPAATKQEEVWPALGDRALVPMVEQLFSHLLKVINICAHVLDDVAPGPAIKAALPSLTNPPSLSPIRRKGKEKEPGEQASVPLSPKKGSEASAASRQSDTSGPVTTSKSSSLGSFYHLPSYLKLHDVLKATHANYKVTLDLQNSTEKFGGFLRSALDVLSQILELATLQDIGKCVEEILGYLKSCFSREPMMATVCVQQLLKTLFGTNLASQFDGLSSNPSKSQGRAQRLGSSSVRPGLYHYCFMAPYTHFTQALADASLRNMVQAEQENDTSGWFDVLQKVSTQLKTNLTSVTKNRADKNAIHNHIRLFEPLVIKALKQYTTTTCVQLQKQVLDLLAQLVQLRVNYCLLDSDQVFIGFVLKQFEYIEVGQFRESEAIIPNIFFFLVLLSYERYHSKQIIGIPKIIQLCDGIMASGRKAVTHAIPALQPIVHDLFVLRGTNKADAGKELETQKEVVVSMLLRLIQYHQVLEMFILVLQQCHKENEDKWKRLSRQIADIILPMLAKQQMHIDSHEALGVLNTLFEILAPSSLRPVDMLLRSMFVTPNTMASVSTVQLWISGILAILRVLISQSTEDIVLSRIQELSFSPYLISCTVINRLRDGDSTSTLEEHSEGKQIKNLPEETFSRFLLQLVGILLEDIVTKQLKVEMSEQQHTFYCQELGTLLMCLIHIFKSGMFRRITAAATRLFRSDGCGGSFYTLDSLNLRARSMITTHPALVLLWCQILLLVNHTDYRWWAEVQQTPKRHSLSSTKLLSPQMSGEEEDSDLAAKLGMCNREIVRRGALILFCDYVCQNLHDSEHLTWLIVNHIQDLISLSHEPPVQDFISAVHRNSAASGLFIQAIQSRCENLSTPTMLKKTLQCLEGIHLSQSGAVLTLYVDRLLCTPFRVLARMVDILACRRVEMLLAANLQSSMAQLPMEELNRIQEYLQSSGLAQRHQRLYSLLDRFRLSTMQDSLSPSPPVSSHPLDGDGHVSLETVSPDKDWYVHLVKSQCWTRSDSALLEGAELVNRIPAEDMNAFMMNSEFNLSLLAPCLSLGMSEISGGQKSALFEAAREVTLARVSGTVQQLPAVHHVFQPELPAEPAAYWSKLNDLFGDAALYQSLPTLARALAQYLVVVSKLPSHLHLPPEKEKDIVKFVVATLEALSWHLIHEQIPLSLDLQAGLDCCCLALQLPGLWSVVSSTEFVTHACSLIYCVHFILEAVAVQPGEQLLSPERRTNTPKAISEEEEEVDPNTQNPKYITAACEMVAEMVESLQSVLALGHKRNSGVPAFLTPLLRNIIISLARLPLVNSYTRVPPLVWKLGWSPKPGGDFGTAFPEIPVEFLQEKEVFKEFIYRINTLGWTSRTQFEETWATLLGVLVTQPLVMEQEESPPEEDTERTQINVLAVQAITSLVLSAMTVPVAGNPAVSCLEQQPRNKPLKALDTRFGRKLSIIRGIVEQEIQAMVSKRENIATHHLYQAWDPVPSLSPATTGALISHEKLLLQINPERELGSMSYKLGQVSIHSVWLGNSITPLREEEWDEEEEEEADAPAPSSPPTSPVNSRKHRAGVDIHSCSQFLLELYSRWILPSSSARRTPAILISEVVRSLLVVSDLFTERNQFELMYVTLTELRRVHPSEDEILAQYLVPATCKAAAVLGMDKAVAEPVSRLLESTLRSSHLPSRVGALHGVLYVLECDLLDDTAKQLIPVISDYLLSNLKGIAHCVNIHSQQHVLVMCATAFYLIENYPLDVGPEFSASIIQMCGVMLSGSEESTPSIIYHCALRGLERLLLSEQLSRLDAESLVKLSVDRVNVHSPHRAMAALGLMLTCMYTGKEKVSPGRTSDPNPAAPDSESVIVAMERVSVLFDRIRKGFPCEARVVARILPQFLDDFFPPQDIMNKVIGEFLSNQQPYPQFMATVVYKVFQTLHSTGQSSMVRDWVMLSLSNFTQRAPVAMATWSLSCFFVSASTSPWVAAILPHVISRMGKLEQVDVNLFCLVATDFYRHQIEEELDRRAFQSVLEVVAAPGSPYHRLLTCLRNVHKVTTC

SMILES	inhibition
COc1ccc(C2C3=C(CC(C)(C)CC3=O)N=C3c4ccccc4C(=O)C32)cc1 (stereo not drawn)	62% (active)
CCn1c(=O)c2c(n3c(SCC(N)=O)nnc13)-c1ccccc1CC21CCCCC1	54% (active)
COc1ccc(/C=C2\N=C(c3cccc(Br)c3)OC2=O)cc1	-5% (inactive)
CC(=O)NC(c1ccccc1)c1ccc2cccnc2c1O (stereo not drawn)	100% (active)
CC(SCc1ccccc1)C(=O)Nc1ccc(Cl)cc1 (stereo not drawn)	-33.9% (inactive)
O=C(CSc1nnnn1-c1cccc2ccccc12)Nc1ccccc1Cl	-8.1% (inactive)
COc1ccc(/C=C2\SC(=O)N(CN3CCOCC3)C2=O)cc1	-4% (inactive)
Cc1ccc(C)c(C2CC(c3ccccc3Cl)=NN2C(=O)CN2CCOCC2)c1 (stereo not drawn)	79.4% (active)
O=C(c1cn2cc(-c3ccc(F)c(Cl)c3)ccc2n1)N1CCOCC1	16.9% (inactive)
COc1ccc([C@@H]2C[C@H](c3ccccc3)Oc3cc(OC)ccc32)cc1	-9.3% (inactive)
CN1CCN(Cc2c(O)ccc3c2OC(=Cc2cc4cc(Br)ccc4o2)C3=O)CC1	61.5% (active)
O=C(Nc1ccc(F)cc1)c1cc(S(=O)(=O)NCCc2ccc(Cl)cc2)ccc1F	61% (active)
CC(NC(=O)C1CCN(c2nccn3nc(-c4ccccc4)cc23)CC1)c1ccc(F)cc1 (stereo not drawn)	-3.07% (inactive)
Cc1ccc(NC(=O)C2CCc3sc(C(=O)N(C)C)cc3C2)cc1Cl (stereo not drawn)	5.44% (inactive)
Clc1ccc(-n2ncc3c(N4CCC5(CC4)OCCO5)ncnc32)cc1	7% (inactive)
O=C(Nc1ccccc1-c1nc2ccccc2[nH]1)c1ccccc1Br	51% (active)
CC(=O)Nc1ccc(S(=O)(=O)N2CCN(C3CCCCCCC3)CC2)cc1	2% (inactive)
CC(C)n1c(C2CCN(S(=O)(=O)Cc3ccc(F)cc3Cl)C2)nc2ccncc21 (stereo not drawn)	9.49% (inactive)
O=C(c1ccc(F)cc1)N1CCC(N2CCC(C(=O)N3CCCCC3)CC2)CC1	-3.3% (inactive)
COc1cc2c(cc1OC)C(COc1cc(C)cc(C)c1)N(C(=O)CC1CCCCC1)CC2 (stereo not drawn)	32% (inactive)
COc1cc(OC)c(OC)cc1C=Nc1ccccc1C(=O)O	5.4% (inactive)
CCN(CC(O)COC12CC3CC(CC(C3)C1)C2)C1CCCCC1 (stereo not drawn)	-6.1% (inactive)
CC(C)(C)CC(=O)N1CC(C(=O)NC2CC2)C(c2ccc(F)cc2)C1 (stereo not drawn)	-0.9% (inactive)
CCc1ccc(CN2CCC(C(=O)N3CCN(Cc4ccccc4)CC3)CC2)cc1	36.4% (inactive)
c1ccc(Nc2nc(-c3ccncc3)cs2)nc1	18% (inactive)

SMILES	inhibition
Cc1nc(N)sc1-c1csc(Nc2cccc([N+](=O)[O-])c2)n1	91.9% (active)
O=C(Nc1ccccc1[N+](=O)[O-])c1c(F)cccc1F	2.8% (inactive)
O=C1OC(c2ccc(Cl)cc2Cl)=N/C1=C\c1ccc(F)cc1	2% (inactive)
CN(CC(=O)N1N=C(c2cccs2)CC1c1ccccc1F)C(=O)C1CCCC1 (stereo not drawn)	23% (inactive)
CCC(=O)Nc1cccc(NC(=O)c2ccc(C(C)C)cc2)c1	0.3% (inactive)
N#C/C(=C\c1cccn1-c1ccc([N+](=O)[O-])cc1)c1nn(CCO)c(N)c1C#N	-2.4% (inactive) and 4% (inactive)
CC(C)(C)c1ccc(C(=O)Nc2nc3ccc(S(C)(=O)=O)cc3s2)cc1	-2% (inactive)
Cc1nc2c(c(NCC3CCCO3)n1)CCC2 (stereo not drawn)	-7.6% (inactive)
COc1cc(CN2CCN(C/C=C/c3ccccc3)CC2)cc(Br)c1O	55.5% (active)
O=C(NCC1CCCO1)N1CCc2nc3cc(-c4ccccc4Cl)[nH]n3c(=O)c2C1 (stereo not drawn)	5.22% (inactive)
COc1ccc(C2CC(c3ccccc3F)=NN2C(=O)CN2CCOCC2)cc1 (stereo not drawn)	50.5% (active)
COc1ccc(-n2nc3c(c2NC(=O)c2cccc(OC)c2OC)CS(=O)C3)cc1 (stereo not drawn)	5% (inactive)
Cc1ccc2nc(C(=O)NCc3cc(F)ccc3F)cn2c1	-9% (inactive)
CCC(c1ccccc1)c1nc(-c2ccc3nnn(C)c3c2)no1 (stereo not drawn)	-20.7% (inactive)
COc1ccccc1NC(=O)N1CCC2(CC1)NC(=O)c1cc(F)ccc1N2C	-0.74% (inactive)
CCCn1cc2c3c(cccc31)CN(C(=O)Nc1cc(OC)c(OC)c(OC)c1)CC2	2.35% (inactive)
Cc1cc(O)c(CN2CCCCC2)c2c1C(=O)C(=Cc1ccncc1)O2	10% (inactive)
COc1ccc(C(=O)NCCc2nc3ccccc3n2Cc2ccccc2C)cc1OC	77% (active)
O=[N+]([O-])c1ccc(Oc2ccc(Cl)c3cccnc23)c(Cl)c1	-1% (inactive)
CCCCCCOc1ccc(NC(=O)CC2SC(=N)NC2=O)cc1 (stereo not drawn)	1% (inactive)
CC(=O)N1CCN(c2nc3c(s2)CC(C(=O)NCCCN2CCC(C)CC2)CC3)CC1 (stereo not drawn)	4.75% (inactive)
COc1ccccc1C(=O)Nc1nc2n(n1)C(c1ccccc1)C=C(c1ccc(Cl)cc1)N2 (stereo not drawn)	51% (active)
CCCCCCN1CCS(=O)(=O)N(Cc2ccc(C(F)(F)F)cc2)C(C(=O)OC)C1 (stereo not drawn)	-0.1% (inactive)
COc1cccc(OC)c1OCCOc1cccc(Cl)c1Cl	-101% (inactive)
COCCNC(=O)c1ccc2c(c1)ncn2-c1ccc(C)c(Cl)c1	24% (inactive)

SMILES	inhibition
Cc1cc(-c2[nH]c3c(c2-c2cc(C)sc2C)c(=O)n(C)c(=O)n3C)c(C)s1	-3% (inactive)
O=C(COc1ccc(Br)cc1)Nc1ccc2c(c1)OCO2	0.4% (inactive)
COc1ccc(CNC(=O)C(=O)Nc2ccc(OC)cc2)cc1	-2.2% (inactive)
O=C(Nc1c2c(nn1-c1ccc(Cl)cc1)CSC2)c1cccc([N+](=O)[O-])c1	-9% (inactive)
Cc1cc2c(N3CCC(C(=O)Nc4cccc(C(F)(F)F)c4)CC3)nccc2s1	80.9% (active)
CC(C)C(=O)N(C)CC(=O)N1N=C(c2ccccc2Cl)CC1c1ccc(F)cc1 (stereo not drawn)	57% (active)
CN(C)c1ccc(C(=O)NC2CCN(c3ccccc3)C2=O)cc1 (stereo not drawn)	-3.2% (inactive)
CS(=O)(=O)c1ccc2nc(NC(=O)/C=C/c3ccccc3)sc2c1	76% (active)
CCOc1ccc(C2C3=C(CC(C)(C)CC3=O)Nc3ncnn32)cc1 (stereo not drawn)	-2.23% (inactive)
O=C(NCc1cccnc1)c1cnn2c1NC(c1cccs1)CC2C(F)(F)F (stereo not drawn)	4.91% (inactive)
Cc1cc(C)cc(NC(=O)NC2CCN(c3ccccc3)C2=O)c1 (stereo not drawn)	-6.4% (inactive)
O=C(Nc1ccc(Cl)c(C(=O)O)c1)c1ncn[nH]1	18.5% (inactive) and 57% (active)
Cc1ccc2oc(C3Nc4ccccc4NC4=C3C(=O)CC(c3cccs3)C4)cc(=O)c2c1 (stereo not drawn)	4.8% (inactive) and 92% (active)
CCCOc1ccc(C2C3=C(CC(C)(C)CC3=O)Nc3ccc4ncccc4c32)cc1 (stereo not drawn)	49% (inactive)
CCCCOc1ccc(C(=O)Nc2nnc(-c3ccncc3)o2)cc1	40.2% (inactive)
CC(C)C[C@@H](COCc1ccc(Cl)cc1)N1CCN(C(=O)c2ccc(Cl)cc2Cl)CCC1=O	86% (active)
CC(C)(C)C(O)CCNC(=O)c1cccc(F)c1 (stereo not drawn)	-16.4% (inactive)
CCCNc1cc(N2CCCC(CCC(=O)Nc3cccc(C)c3C)C2)ncn1 (stereo not drawn)	-0.7% (inactive)
O=C(NC(n1cnc2c(Cl)ncnc21)C(Cl)(Cl)Cl)c1ccccc1 (stereo not drawn)	-3% (inactive)
CCCNc1cc(N2CCCC(CCC(=O)N3CCN(CCC)CC3)C2)ncn1 (stereo not drawn)	5.87% (inactive)
CCc1ccc(CNC(=O)c2c(C)sc3c(=O)n(C4CCCC4)cnc23)cc1	-6.7% (inactive)
COc1ccc(-c2cc3nc4c(c(=O)n3[nH]2)CN(C(=O)c2ccc(C)nc2)CC4)cc1	1.93% (inactive)
COCCOCC1CCN(C(=O)c2cccc(N(C)C)c2)CC1	-11.5% (inactive)
COc1cccc(C2Nc3ccc(C(=O)O)cc3C3C=CCC32)c1OC (stereo not drawn)	15% (inactive)
COc1ccc(CN2CCc3nc(Nc4ccc5c(c4)OCCO5)ncc3C2)cc1	55.6% (active)

SMILES	inhibition
Cc1cccc(C(=O)NCCC2CCN(C(=O)Nc3cccc(Cl)c3)CC2)c1	-18.9% (inactive)
CC(C)=CCOc1ccc2cc(-c3ccccc3)c(=O)oc2c1	-45.3% (inactive)
CNC(=O)N1CCc2nc3cc(-c4ccc(OC)cc4)[nH]n3c(=O)c2C1	9.34% (inactive)
CCC1CO/C(=C(\C(=C(Cl)Cl)N2CCOCC2)[N+](=O)[O-])N1 (stereo not drawn)	-5% (inactive)
CC1CC(C)CN(S(=O)(=O)c2ccc(C(=O)Nc3nc(-c4ccccn4)cs3)cc2)C1 (stereo not drawn)	17% (inactive)
O=c1oc2ccccc2cc1-c1csc(N=Cc2ccccc2O)n1	26% (inactive)
CN(C)c1ccc(C(=O)N2CCCC(c3ccnc(Nc4cccc(F)c4)n3)C2)cc1 (stereo not drawn)	80.1% (active)
O=C(c1ccc(C(F)(F)F)cc1)N1CCC(=O)N([C@H](COCc2ccccc2)Cc2ccccc2)CC1	99.4% (active)
Cc1ccc(NC(=O)N2CCC3(CC2)Nc2cc(F)ccc2-n2cccc23)c(Cl)c1	31.9% (inactive)
C=CCSC1=C(C#N)C(c2ccco2)C(C(=O)Nc2ccccc2OC)=C(C)N1 (stereo not drawn)	8% (inactive)
CCN(CC)C(=NS(=O)(=O)c1ccccc1)c1ccc(Cl)cc1	-3% (inactive)
CC(C)OCCCNC(=O)CN1C(=O)/C(=C/c2cccc(Cl)c2)Sc2ccccc21	9% (inactive)
Cc1cccc(NC(=O)c2cc(F)ccc2F)n1	-3% (inactive)
COc1cc(OC)c(C2Oc3ccccc3C3CC(c4cccs4)=NN32)cc1OC (stereo not drawn)	52% (active)
Cc1cc(C(=O)NCC(c2cn(C)c3ccccc23)N(C)C)no1 (stereo not drawn)	0.7% (inactive)
O=C(N1CCOCC1)[n+]1ccc(/C=C/c2ccc(Cl)cc2)cc1	8% (inactive)
COc1cccc(C(=O)Nc2c3c(nn2-c2ccc(Cl)cc2)CSC3)c1	41% (inactive)
COc1ccc(Nc2nc(Cl)nc(NCCN3CCOCC3)n2)c(OC)c1	4% (inactive)
O=C(CSc1oc(-c2ccco2)nc1S(=O)(=O)c1ccccc1)Nc1ccc(F)cc1	6% (inactive)
O=C(N=c1sccn1CC(=O)N1CCCC1)c1ccccc1Cl	7% (inactive)
COc1ccc(C(=O)Nc2nc3ccccc3s2)cc1Br	-8% (inactive)
O=C(Nc1ccc2c(c1)OCCO2)N1CCCC1c1ccc(Cl)cc1 (stereo not drawn)	10.2% (inactive)
CCCCN(C)S(=O)(=O)c1ccc(C(=O)Nc2nnc(C)o2)cc1	32% (inactive)
